# Test results from PubChem BioAssay (EPA / NIEHS).
# Activity calls are given as the source filed them. Rule for the calls: active = hit-call score of the fitted dose curve at least 0.9, where 1 is the maximum; inactive = score below 0.9.
# Tests used:
# Conditions in all cases: mRNA level, 48 h; actives raise or lower the signal
# [1] = read-out: Cytochrome P450 (CYP24A1), CYP24A1 (gene 1591); experiment: LTEA_HepaRG_CYP24A1: Life Technologies and Expression Analysis (LTEA) Assay for Cytochrome P450 (CYP24A1) using HepaRG (AID 2283478)
# In short: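 Differentiated HepaRG cells, pre-cultured 48 h, were exposed in duplicate for 48 h in serum-free induction medium to 8 half-log concentrations (top 100 uM, 0.5% DMSO). CYP24A1 mRNA was quantified by TaqMan qRT-PCR, normalized to ACTB/GAPDH/POLR2A, fitted bidirectionally versus DMSO.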
# [2] = read-out: Cytochrome P450 (CYP1A2), CYP1A2 (gene 1544); experiment: LTEA_HepaRG_CYP1A2: Life Technologies and Expression Analysis (LTEA) Assay for Cytochrome P450 (CYP1A2) using HepaRG (AID 2283479)
# In short: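 Differentiated human HepaRG cells in serum-free induction medium were exposed in duplicate for 48 h to 8-point half-log concentrations up to 100 uM in 0.5% DMSO. CYP1A2 mRNA measured by qRT-PCR, normalized to ACTB, GAPDH, POLR2A; bidirectional fit vs DMSO.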
# [3] = read-out: cysteine-aspartic acid protease (CASP8), CASP8 (gene 841); experiment: LTEA_HepaRG_CASP8: Life Technologies and Expression Analysis (LTEA) Assay for cysteine-aspartic acid protease (CASP8) using HepaRG (AID 2283480)
# In short: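 Concentration-response in duplicate up to 100 uM (half-log steps, 0.5% DMSO) on differentiated HepaRG cultures for 48 h. Expression change of CASP8 mRNA is determined by TaqMan qRT-PCR with housekeeping-gene normalization.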
# [4] = read-out: Cytochrome P450 (CYP2B6), CYP2B6 (gene 1555); experiment: LTEA_HepaRG_CYP2B6: Life Technologies and Expression Analysis (LTEA) Assay for Cytochrome P450 (CYP2B6) using HepaRG (AID 2283481)
# In short: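 Differentiated HepaRG cells, serum-free induction medium, exposed 48 h in duplicate to 8-point half-log concentrations from 100 uM in 0.5% DMSO. CYP2B6 mRNA by qRT-PCR, normalized to ACTB, GAPDH, POLR2A; bidirectional fit versus DMSO.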
# [5] = read-out: Cytochrome P450 2C19 (Homo sapiens) (UniProt P33261); experiment: LTEA_HepaRG_CYP2C19: Life Technologies and Expression Analysis (LTEA) Assay for CYP2C19 using HepaRG (AID 2283482)
# In short: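 Differentiated human HepaRG cells were exposed for 48 h in serum-free induction medium to 8 concentrations (top 100 uM, half-log steps, 0.5% DMSO). CYP2C19 mRNA was measured by qRT-PCR, normalized to ACTB/GAPDH/POLR2A, and fitted bidirectionally against DMSO.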
# CYP2C8 (gene 1558) = experiment: LTEA_HepaRG_CYP2C8: Life Technologies and Expression Analysis (LTEA) Assay for CYP2C8 using HepaRG (AID 2283483)
# In short: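 This is a transcriptional endpoint in HepaRG cultures: 48 h exposure, highest concentration 100 uM. CYP2C8 mRNA is quantified by TaqMan qRT-PCR.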
# CYP2C9 (gene 1559) = experiment: LTEA_HepaRG_CYP2C9: Life Technologies and Expression Analysis (LTEA) Assay for CYP2C9 using HepaRG (AID 2283484)
# In short: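 Eight-point concentration-response (highest 100 uM, half-log dilutions) in HepaRG cells for 48 h; CYP2C9 expression by qRT-PCR normalized to ACTB, GAPDH, POLR2A. Bidirectional fit, DMSO baseline.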
# CYP2E1 (gene 1571) = experiment: LTEA_HepaRG_CYP2E1: Life Technologies and Expression Analysis (LTEA) Assay for CYP2E1 using HepaRG (AID 2283485)
# In short: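 CYP2E1 transcript measured by Fluidigm qRT-PCR against three housekeeping genes in human HepaRG cells treated 48 h (top 100 uM, half-log steps, 0.5% DMSO vehicle). Gain or loss fitted relative to DMSO baseline.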
# [6] = read-out: Cytochrome P450 3A4 (Homo sapiens) (UniProt P08684); experiment: LTEA_HepaRG_CYP3A4: Life Technologies and Expression Analysis (LTEA) Assay for CYP3A4 using HepaRG (AID 2283487)
# In short: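 In a human hepatic line (HepaRG), duplicate wells were treated 48 h with up to 100 uM chemical in half-log dilutions. Endpoint: CYP3A4 mRNA induction or loss relative to 0.5% DMSO vehicle, by qRT-PCR.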
# [7] = read-out: DNA damage-inducible transcript 3 (DDIT3), DDIT3 (gene 1649); experiment: LTEA_HepaRG_DDIT3: Life Technologies and Expression Analysis (LTEA) Assay for DNA damage-inducible transcript 3 (DDIT3) using HepaRG (AID 2283488)
# In short: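 DDIT3 transcript was quantified by qRT-PCR with ACTB/GAPDH/POLR2A normalization after 48 h chemical treatment of differentiated HepaRG cells in 0.5% DMSO. Dosing was eight-point, half-log, top 100 uM, duplicate wells. Curves fitted bidirectionally versus DMSO.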
# [8] = read-out: Pro-epidermal growth factor (Homo sapiens) (UniProt P01133); experiment: LTEA_HepaRG_EGF: Life Technologies and Expression Analysis (LTEA) Assay for Epidermal growth factor (EGF) using HepaRG (AID 2283489)
# In short: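 Differentiated human HepaRG cells, plated 48 h then switched to serum-free induction medium, were exposed for 48 h to test chemicals (8-point half-log series, top 100 uM, 0.5% DMSO). EGF mRNA was quantified by qRT-PCR, normalized to ACTB, GAPDH, POLR2A.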
# [9] = read-out: Ezrin (EZR), EZR (gene 7430); experiment: LTEA_HepaRG_EZR: Life Technologies and Expression Analysis (LTEA) Assay for Ezrin (EZR) using HepaRG (AID 2283491)
# In short: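 Gain or loss of EZR mRNA is scored relative to 0.5% DMSO in human HepaRG cultures treated 48 h with test chemicals in duplicate, eight half-log concentrations from 100 uM.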
# [10] = read-out: Cytochrome P450 3A7 (Homo sapiens) (UniProt P24462); experiment: LTEA_HepaRG_CYP3A7: Life Technologies and Expression Analysis (LTEA) Assay for CYP3A7 using HepaRG (AID 2283492)
# In short: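 HepaRG cells plated 48 h, then dosed in serum-free induction medium for 48 h at 8 concentrations (top 100 uM, half-log steps, 0.5% DMSO). CYP3A7 mRNA by qRT-PCR, normalised to ACTB/GAPDH/POLR2A; bidirectional fit versus DMSO.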
# CYP3A5 (gene 1577) = experiment: LTEA_HepaRG_CYP3A5: Life Technologies and Expression Analysis (LTEA) Assay for CYP3A5 using HepaRG (AID 2283493)
# In short: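 mRNA levels were quantified by qRT-PCR on Fluidigm arrays and normalized to three housekeeping genes. Differentiated HepaRG cells received 48 h exposure (top 100 uM, half-log steps, 0.5% DMSO vehicle, duplicate); bidirectional fitting versus DMSO.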
# [11] = read-out: Fatty Acid-Binding Protein 1 (FABP1), FABP1 (gene 2168); experiment: LTEA_HepaRG_FABP1: Life Technologies and Expression Analysis (LTEA) Assay for Fatty Acid-Binding Protein 1 (FABP1) using HepaRG (AID 2283494)
# In short: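 Values reflect bidirectional concentration-response fitting of FABP1 mRNA change against 0.5% DMSO controls. Human HepaRG cultures received eight half-log doses (top 100 uM) for 48 h; expression quantified by TaqMan qRT-PCR with housekeeping-gene normalization.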
# [12] = read-out: Cytochrome P450 4A22 (Homo sapiens) (UniProt Q5TCH4); experiment: LTEA_HepaRG_CYP4A22: Life Technologies and Expression Analysis (LTEA) Assay for Cytochrome P450 4A22 (CYP4A22) using HepaRG (AID 2283495)
# In short: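 qRT-PCR of CYP4A22 mRNA (Fluidigm TaqMan, normalized to three housekeeping genes) after 48 h chemical exposure of HepaRG cells; 8-point half-log series, top 100 uM, 0.5% DMSO vehicle. Bidirectional curve fitting vs DMSO baseline.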
# [13] = read-out: Cytochrome P450 7A1 (Homo sapiens) (UniProt P22680); experiment: LTEA_HepaRG_CYP7A1: Life Technologies and Expression Analysis (LTEA) Assay for Cytochrome P450 7A1 (CYP7A1) using HepaRG (AID 2283496)
# In short: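 HepaRG, 48 h exposure, 8-pt half-log series from 100 uM, 0.5% DMSO vehicle, duplicates. Readout: TaqMan qRT-PCR mRNA vs three housekeeping genes; bidirectional curve fit against DMSO baseline.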
# [14] = read-out: Glutathione S-Transferase (GSTA2), GSTA2 (gene 2939); experiment: LTEA_HepaRG_GSTA2: Life Technologies and Expression Analysis (LTEA) Assay for Glutathione S-Transferase (GSTA2) using HepaRG (AID 2283497)
# In short: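 Oxidative-stress marker GSTA2 is quantified by TaqMan qRT-PCR in HepaRG cultures treated 48 h across an eight-point range to 100 uM. Expression is normalized to endogenous controls and compared with 0.5% DMSO vehicle.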
# [15] = read-out: Early growth response protein 1 (EGR1) transcription factor, EGR1 (gene 1958); experiment: LTEA_HepaRG_EGR1: Life Technologies and Expression Analysis (LTEA) Assay for Early growth response protein 1 (EGR1) transcription factor using HepaRG (AID 2283490)
# In short: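 EGR1 expression change in human HepaRG after 48 h chemical exposure, assessed by housekeeping-normalized qRT-PCR; concentration-response up to 100 uM, fitted in both directions against DMSO controls.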
# Cytochrome P450 3A7 (Homo sapiens), sequence (P24462 whole entry, looked up): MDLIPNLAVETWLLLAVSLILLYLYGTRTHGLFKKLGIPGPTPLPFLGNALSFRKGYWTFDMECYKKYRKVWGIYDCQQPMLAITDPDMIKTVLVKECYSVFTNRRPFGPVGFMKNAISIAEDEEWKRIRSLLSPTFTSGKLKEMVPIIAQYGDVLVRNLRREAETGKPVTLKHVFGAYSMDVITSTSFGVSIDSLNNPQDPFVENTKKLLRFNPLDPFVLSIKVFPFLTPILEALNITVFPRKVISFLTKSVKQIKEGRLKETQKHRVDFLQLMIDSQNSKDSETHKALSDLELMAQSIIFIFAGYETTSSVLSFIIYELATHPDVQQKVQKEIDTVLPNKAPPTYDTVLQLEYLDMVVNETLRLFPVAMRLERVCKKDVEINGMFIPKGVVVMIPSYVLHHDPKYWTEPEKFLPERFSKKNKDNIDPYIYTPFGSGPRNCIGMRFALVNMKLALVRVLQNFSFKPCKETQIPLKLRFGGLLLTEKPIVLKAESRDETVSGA
# Cytochrome P450 3A4 (Homo sapiens), sequence (P08684 whole entry, looked up): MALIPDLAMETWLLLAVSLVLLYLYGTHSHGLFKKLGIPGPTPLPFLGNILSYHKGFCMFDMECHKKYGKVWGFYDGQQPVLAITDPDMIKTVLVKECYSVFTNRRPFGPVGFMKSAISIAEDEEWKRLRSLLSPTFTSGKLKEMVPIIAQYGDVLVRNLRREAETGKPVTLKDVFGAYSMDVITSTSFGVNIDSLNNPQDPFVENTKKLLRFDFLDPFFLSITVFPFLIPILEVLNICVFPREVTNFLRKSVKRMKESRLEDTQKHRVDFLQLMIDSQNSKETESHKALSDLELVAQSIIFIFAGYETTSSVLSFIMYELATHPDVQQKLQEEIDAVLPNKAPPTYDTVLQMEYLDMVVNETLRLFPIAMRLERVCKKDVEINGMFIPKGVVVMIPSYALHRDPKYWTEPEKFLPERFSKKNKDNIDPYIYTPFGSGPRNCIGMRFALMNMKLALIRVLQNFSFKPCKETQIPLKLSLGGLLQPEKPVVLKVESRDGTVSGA
# Cytochrome P450 2C19 (Homo sapiens), sequence (P33261 whole entry, looked up): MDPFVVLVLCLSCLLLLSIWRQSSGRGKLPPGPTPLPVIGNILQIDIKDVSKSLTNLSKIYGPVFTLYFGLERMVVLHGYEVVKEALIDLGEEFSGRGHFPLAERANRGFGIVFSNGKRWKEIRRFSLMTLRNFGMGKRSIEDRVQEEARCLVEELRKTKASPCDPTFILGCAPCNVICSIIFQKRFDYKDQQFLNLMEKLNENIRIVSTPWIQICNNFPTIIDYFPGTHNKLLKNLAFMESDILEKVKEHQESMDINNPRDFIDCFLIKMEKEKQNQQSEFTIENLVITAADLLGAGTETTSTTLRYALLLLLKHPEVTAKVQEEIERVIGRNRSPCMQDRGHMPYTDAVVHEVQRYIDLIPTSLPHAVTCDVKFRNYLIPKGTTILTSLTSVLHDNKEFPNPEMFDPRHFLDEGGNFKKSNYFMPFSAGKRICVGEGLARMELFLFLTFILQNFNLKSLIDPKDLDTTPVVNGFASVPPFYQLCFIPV
smiles,measurement,setting,value
Cc1cc(CCN2CCN(c3nsc4ccccc34)CC2)cc2c1NC(=O)CC2(C)C,outcome,[1],inactive
same,AC50,[2],12.6 µM (active)
same,outcome,[3],inactive
same,AC50,[4],79.7 µM (active)
same,AC50,[5],88.4 µM (active)
same,AC50,CYP2C8 (gene 1558),82.5 µM (active)
same,AC50,CYP2C9 (gene 1559),80.3 µM (active)
same,AC50,CYP2E1 (gene 1571),66.2 µM (active)
same,AC50,[6],92 µM (active)
same,AC50,[7],71.9 µM (active)
same,outcome,[8],inactive
same,AC50,[9],9.92 µM (active)
same,AC50,[10],79.5 µM (active)
same,outcome,CYP3A5 (gene 1577),inactive
same,AC50,[11],69.7 µM (active)
same,AC50,[12],58.6 µM (active)
same,AC50,[13],80.6 µM (active)
same,AC50,[14],81.9 µM (active)
CC(=O)CC(C)(C)O,outcome,[1],inactive
same,outcome,[2],inactive
same,outcome,[3],inactive
same,outcome,[4],inactive
same,outcome,CYP2C8 (gene 1558),inactive
same,outcome,CYP2C9 (gene 1559),inactive
same,outcome,CYP2E1 (gene 1571),inactive
same,outcome,[6],inactive
same,outcome,[7],inactive
same,outcome,[8],inactive
same,outcome,[9],inactive
same,outcome,[10],inactive
same,outcome,CYP3A5 (gene 1577),inactive
same,outcome,[11],inactive
same,outcome,[12],inactive
same,outcome,[13],inactive
same,outcome,[14],inactive
OCCC(F)(F)C(F)(F)C(F)(F)C(F)(F)C(F)(F)C(F)(F)F,outcome,[1],inactive
same,outcome,[3],inactive
same,outcome,[4],inactive
same,outcome,[5],inactive
same,outcome,CYP2C8 (gene 1558),inactive
same,outcome,CYP2C9 (gene 1559),inactive
same,outcome,CYP2E1 (gene 1571),inactive
same,outcome,[6],inactive
same,outcome,[7],inactive
same,outcome,[8],inactive
same,outcome,[15],inactive
same,outcome,[9],inactive
same,outcome,[10],inactive
same,outcome,CYP3A5 (gene 1577),inactive
same,outcome,[11],inactive
same,outcome,[12],inactive
same,outcome,[13],inactive
same,outcome,[14],inactive
